# Hits are enriched below; roughly 20% of the tested compounds scored in any of these assays.
# CHX counter = counter-screen hit for Shiga toxin inhibitors, cycloheximide. cell reporter, cycloheximide protein synthesis inhibition counterscreen. max response, %. 300,000 tested, 12% active. AID 2314; in the data active = max response mostly above about 13%, no sharp cut-off; inactive = mostly below about 14%; also: read at 38.3 µM for the half of the compounds with a filed dose; 0% is about no effect
# Pf growth 96h = inhibits malaria parasite growth, 96 h; P. falciparum luciferase reporter growth, 96 h; Potency, µM (doses to about 28.7 µM), for inactives: top-dose activity change, negative = inhibition, hits mostly inhibitors; 320,000 tested, 6.9% active; AID 504834; also: potency is read from the fitted curve at half-maximal effect; % is scaled to controls: 0 for no effect and ±100 for the full control effect
#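 Two parasite generations (96 h, 37 C, 5% CO2) of compound exposure in infected erythrocytes (0.05% parasitemia, 2% hematocrit). Luciferase-reporter P. falciparum; decreased luminescence indicates inhibited growth, aimed at apicoplast-acting delayed death.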
# Shiga toxin inh = Shiga toxin inhibition | Vero cells, Shiga toxin protein synthesis inhibition reporter | inhibition, % at 38.7 µM | 290,000 tested, 9.2% active | AID 2315; in the data active = inhibition mostly above about 28%, no sharp cut-off; inactive = mostly below about 43%; also: 0% is about no effect
# HCMV antiviral = human cytomegalovirus inhibition; HFF cells, HCMV-luciferase reporter, 72 h; stronger effect = lower value; AID 1259415; 410,000 tested, 4.5% active; activity change, negative = inhibition, % at 57.5 µM; in the data active = activity change below about -60%; inconclusive = no clear call, values can overlap the other calls; inactive = above about -39%; also: % is scaled to controls: 0 for no effect and ±100 for the full control effect
#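 Screen run at 2 compound doses on HFFs infected with reporter HCMV, MOI 1 PFU/cell. Luciferase activity from cell lysates at 72 h post infection gave inhibition relative to buffer-only and Salinomycin wells.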
# Pf growth 48h = P. falciparum growth inhibition at 48 hours (one generation) | Potency, µM (series often up to 28.7 µM), inactives show at the highest dose activity change, negative = inhibition, actives largely listed as inhibitors | 310,000 tested, 5.9% active | P. falciparum luciferase growth in erythrocytes, 48 h; also: potency is read from the fitted curve at half-maximal effect; % is scaled to controls: 0 for no effect and ±100 for the full control effect
#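 Luciferase-expressing P. falciparum in infected erythrocytes (2% hematocrit, 0.1% parasitemia final) in RPMI 1640/0.5% Albumax were exposed to compound for 48 hours at 37 C, 5% CO2; growth read as luminescence.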
# * = called active by the depositor; i = inactive; u = inconclusive; x = not tested or not shown. Unless noted, calls follow the shape of the dose curve; as a rule, active = well fitted inhibition curve with a large enough effect; inconclusive = small, poorly fitted or top-dose-only effect, or another doubt; inactive = no such curve, though single readings can be large or run the other way.
SMILES,CHX counter,Pf growth 96h,Shiga toxin inh,HCMV antiviral,Pf growth 48h
CC(C)C(=O)N1CCC1(C)C(=O)Nc1ccc2cn[nH]c2c1 (configuration not stated),x,x,x,5.1,x
CC1(c2ccc3c(c2)OCCCO3)NC(=O)N(CC(=O)NCCc2ccccc2)C1=O (configuration not stated),x,u,x,-31.8,u
O=C(CSc1ncnc2c1cnn2-c1ccccc1)Nc1ccccc1,-2.6,-4.1%,-6.5,u,26.8%
CCOC(=O)c1cnc2nc(NCc3ccc(OCC)cc3)[nH]n2c1=O,x,x,x,42.8,x
Cc1cc(C)cc(NC(=O)c2ccc(CSc3nnnn3C)cc2)c1,-4.3,-11.1%,13.9,-23.5,-7.6%
COc1cc(OC)c(C2C(C(=O)O)c3ccccc3C(=O)N2C)cc1OC (configuration not stated),10.9,14.7µM*,-3.3,-20.1,2.6%
Cc1cc(=O)oc2cc(OCc3c(F)cccc3Cl)ccc12,x,x,x,15.6,x
COCCn1c(SC(C)C(=O)NCC2CCCO2)nc2scc(-c3ccc(F)cc3)c2c1=O (configuration not stated),x,u,x,-0.8,13.1µM*
COCCNc1oc(-c2ccc(Cl)cc2)nc1C#N,38.1*,u,70.4*,59.2,57.8%
CCCn1nnc(NC(=O)c2cccnc2Cl)n1,-3.7,u,-1.3,37.2,3.2%
O=C(NCCN1CCOCC1)c1cc(-c2cccc(O)c2)on1,10.1,155.1%,22.7,19.1,37.7%
Cc1cccc(C)c1OCC(=O)N(Cc1ccc(N(C)C)cc1)C1CCS(=O)(=O)C1 (configuration not stated),-2.4,u,10.4,88.5,u
CC(C)C(=O)Nc1ccc(NC(=O)c2ccc3c(c2)OCO3)cc1,-3.3,39.4%,-1.9,-16.1,31.4%
Cc1ccc(CC(=O)N(C)CC(=O)Nc2ccc(N3CCOCC3)cc2)cc1C,x,8.3%,x,-20.5,u
COc1ccccc1N1CCN(/N=C/c2cccc(OC)c2O)CC1,10.6,-18.2%,2.6,3.0,170.9%
O=C(Nc1ccccc1)c1ccc(-c2ccc(Br)cc2)o1,37.8*,102.7%,53.9*,-12.9,112.8%
C=CCNC(=S)Nc1ccc2nc(C)c(C)nc2c1,27.2*,55.1%,61.4,30.9,62.7%
CCOCCCNC(=S)Nc1ccc2nc(N3CCCC3)cc(C)c2c1,-6.8,-4.9%,-2.2,-32.2,11.7µM*
CCCCC(=O)Nc1nnn(CCC)n1,-3.0,u,-5.9,8.3,-8.4%
COc1ccc(Cl)cc1NC(=O)CSc1ccc(-c2sc(C)nc2C)nn1,x,x,x,104.3,x
CCOC(=O)N1CCN(C(=O)COC(=O)c2ccc(N(C)C)cc2)CC1,x,x,x,-26.3,x
CN(C)CCNC(=O)c1cccc(-c2cnc3c(NC=O)cc(-c4ccc(C(=O)N5CCOCC5)cc4)cn23)c1,x,x,x,-64.4*,x
COc1cccc(CNc2cccc(C(F)(F)F)c2)c1O,6.5,u,9.8,-34.0,-3.6%
CCN1CCN(c2sc(S(C)(=O)=O)nc2S(=O)(=O)c2ccc(C)cc2)CC1,-2.1,u,19.8,-91.1*,-17.7%
O=C(CCC1CCCCC1)NCCN1C2=NC[C@H](Cc3ccccc3)N2C[C@H]1Cc1ccc(O)cc1,1.8,4.65µM*,2.0,15.3,u
SMILES,CHX counter,Pf growth 96h,Shiga toxin inh,HCMV antiviral,Pf growth 48h
O=C(c1cc(COc2ccc(F)cc2Cl)on1)N1C[C@H]2CC[C@H]1C2,40.2*,u,66.3*,15.5,10.3%
CC[n+]1c(/C=C/N(C)c2ccccc2)oc2ccccc21,-1.9,-14.2%,-4.7,-97.3*,0.928µM*
Cc1ccc(CNC(=O)Cn2c(=O)n(-c3ccccc3)c(=O)c3sccc32)cc1,6.3,u,-9.0,-37.2,325.9%
CCN(CC)Cc1cc(CCNC(=O)c2ccc(Cl)cc2)ccc1O,17.4*,x,21.0,64.1,u
Cc1cc(NC(=O)c2cc(-c3ccc(C)s3)nc3ccccc23)no1,3.6,11.7µM*,11.6,42.4,x
Cc1ccc(-c2cc(NC(=O)c3ccccc3[N+](=O)[O-])n[nH]2)cc1,13.2*,u,68.0*,28.4,0.0%
CNC(=O)c1ccsc1NC(=O)c1sc2ccccc2c1Cl,22.4*,112.7%,27.3,149.0,105.4%
COc1cccc2sc3ccc(C#Cc4ccc(N)cc4)cc3c(=O)c12,40.8*,151.6%,57.3*,-19.8,70.8%
Cc1c(CNC2CCCCC2)c(C(=O)O)c(C)n1Cc1ccc(F)cc1,x,x,x,7.1,x
COC(=O)C1CC23C=CCN4CCC5(c6ccccc6NC15C2C)C43 (configuration not stated),-3.8,-5.4%,-6.5,-83.5*,1.47µM*
COc1ccc(OC)c(NC(=O)c2cc3c(s2)-c2ccccc2SC3)c1,x,x,x,1.0,x
CN(CC(=O)Nc1cc(C(F)(F)F)ccc1-n1cncn1)Cc1ccccc1N1CCOCC1,x,x,x,-20.9,x
O=C(NC1CCCCC1)C(c1ccc2ncccc2c1)N(Cc1ccc(F)cc1)C(=O)c1cccs1 (configuration not stated),11.0,10.4µM*,-12.5,-27.1,8.28µM*
O=c1c2c3c(sc2nc(NCCO)n1-c1ccccc1)CCCC3,-3.5,9.7%,-26.9,-12.4,4.4%
O=C(NCC1CC1)c1ccc2sc([C@H]3C[C@H](O)[C@@H](CO)O3)nc2c1,x,x,x,-102.0*,x
CC(=O)c1c(C)[nH]c(C(=O)Nc2ccc(C)c(C)c2)c1C,36.3*,27.1%,65.4*,193.3,x
COc1ccc(CNc2ncc(-c3ccc(F)cc3)n2C)cc1OC,-2.8,u,x,-28.4,-2.2%
CCOc1ccc(S(=O)(=O)N2CCN=C2c2ccccc2)c(C)c1C,-1.7,-27.4%,-13.9,-20.1,-19.8%
CCOc1cc(C2C(C#N)=C(N)SC(N)=C2C#N)ccc1OCCN1CCOCC1,0.9,x,0.3,-10.0,9.28µM*
O=C(CSCc1ccc(F)cc1)N1CCN(c2ccccc2)CC1,20.1,75.3%,31.2,0.0,31.2%
CCOCCn1c(C)c(C(=O)OCC)c2cc(O)c3ccccc3c21,x,3.7µM*,x,0.8,2.33µM*
Cc1c2c(nc3ccccc13)OCC2,-1.9,23.0%,-4.3,u,44.8%
Cc1ccc(N=CC2=C(O)CC(c3ccco3)CC2=O)cc1 (configuration not stated),21.1*,0.0%,40.5,-29.2,0.1%
O=C(Nc1ccncc1)c1ccc2c(c1)C(=O)N(CC1CCCO1)C2=O (configuration not stated),-1.6,16.6%,-6.5,-17.6,-5.1%
Cc1ccc(C(=O)Nc2nnc(-c3ccncc3)o2)cc1,9.8*,-18.6%,22.6,2.6,50.3%
Cc1nc2cc(C(=O)O)ccc2n1C1CCCCC1,1.3,-14.9%,1.1,-31.6,19.8%
Cc1[nH]nc2c1C(c1ccc3c(c1)OCO3)C(C#N)=C(N)O2 (configuration not stated),1.3,48.7%,9.0,u,-7.6%

# High-throughput results (PubChem BioAssay)
